Measured values from PubChem BioAssay AID2025 (NMMLSC, 2009).
About 980 (0.3%) of roughly 330,000 compounds were called active.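 Rule for the calls: active = percent response vs DMSO below 50%; inconclusive = fewer than 70 events counted for the yeast strain; inactive = the rest.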 Only a selection was taken, and actives are over-represented in it overall.

Test: compounds altering RPL19A-GFP fluorescence, TOR branch – cell-based, S. cerevisiae, multiplex flow cytometry, MLPCN, primary screen (AID 2025);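 note: median channel GFP fluorescence of the barcoded RPL19A-GFP strain; ratio of sample median GFP to plate DMSO average so 100% = DMSO; lower means less RPL19A-GFP as with rapamycin TOR inhibition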
Details: S. cerevisiae RPL19A-GFP strain, 3 h, at 10 µM, active compounds read low

Percent response vs DMSO, inactive:
COc1ccccc1S(=O)(=O)NCc1ccc(C(=O)N(C)Cc2ccc(F)cc2)cc1 91.3%, CC(C)(C)NC(=O)CN(Cc1cccs1)C(=O)CNS(=O)(=O)c1ccccc1 107%, COc1ccc(CN2CCCC(N3CCc4ccccc4C3)C2)c(O)c1 (stereo unspecified) 101%, CCN(CC)c1ccc(C(=O)N/N=C(\C)c2cccc(OC)c2)cc1 103%, CN(c1cccc(NC(=O)Nc2ccc(Cl)cc2)c1)S(C)(=O)=O 102%, O=C(Cc1ccccc1)NNS(=O)(=O)c1ccc([N+](=O)[O-])cc1 97.4%, CNC[C@H](CC1CCCCC1)NC[C@H](NCCC1CCCC1)[C@H](C)O 93.9%, Cc1cc(-c2ccc(C)c(S(=O)(=O)Nc3ccc(S(N)(=O)=O)cc3)c2)on1 99%, CCOC(=O)C1Nc2ccc(C(F)(F)F)cc2C2C=CCC12 (stereo unspecified) 93.3%, COc1cc(C(=O)NC2CCN(C)CC2)ccc1Nc1ncc2c(n1)N(C1CCC(O)CC1)CCC(=O)N2C (stereo unspecified) 90.7%, NNC(=O)C1CC(O)CN1S(=O)(=O)c1ccc(Cl)cc1 (stereo unspecified) 101%, COc1ccc(CNC(=O)C2CCN(C(=O)c3ccccc3)CC2)cc1 82.1%, C=CCc1cccc(/C=N/NC(=O)COc2ccc(-n3cnnn3)cc2)c1O 105%, COc1ccc(NC(=O)c2cccc(Cl)c2)c[n+]1[O-] 106%, Cc1ccc(C)c(OCC(=O)N2CCN(C(=O)c3ccco3)CC2)c1 110%, COc1ccc(-c2nnn(Cc3nc(N)nc(N4CCCCC4)n3)n2)cc1 98.7%, COc1cccc(NC(=O)CSc2nnc(Cc3ccc(OC)c(OC)c3)o2)c1 97.7%, O=C1COc2ccc(C(=O)COC(=O)CCOc3ccccc3)cc2N1 97.8%, CCCCCC(O)c1cccc(OCc2ccc3ccccc3n2)c1 (stereo unspecified) 88.3%, COc1ccc(N(CCC#N)S(=O)(=O)c2ccc(Cl)cc2)cc1 99.2%, Cc1ccc(SCc2cc(=O)[nH]c(N3CCCCC3)n2)cc1 97.5%, COc1ccc(C(=O)NC(Cc2ccc(OC(=O)c3ccc(OC)cc3)cc2)C(=O)O)cc1 (stereo unspecified) 96.9%, CC(C)COP(=O)(c1ccc(N(C)C)cc1)C(Nc1ccccc1)c1cccnc1 (stereo unspecified) 100%, CSc1cccc(NC(=O)C2CCCN2S(=O)(=O)c2ccc3c(c2)CCC(=O)N3)c1 (stereo unspecified) 100%, Cc1nn(Cc2ccccc2)c(C)c1NS(=O)(=O)c1ccccc1 125%, Cc1cccc(C(=O)NC(=S)N(C)C2CCCCC2)c1 96.9%, COc1cc(CNc2ncn[nH]2)ccc1OCc1ccccc1C 103%, Cc1cccc(NC(=O)c2ccc3nsnc3c2)c1C 103%, Cn1c(=O)oc2cc(S(=O)(=O)NCCC(=O)NCc3ccccc3Cl)ccc21 106%, CN(C)C(=O)c1cc(Br)ccc1Cl 95.1%, COc1ccc(S(=O)(=O)NCCc2cc3ccc(C)c(C)c3[nH]c2=O)cc1 101%, COc1cccc(CN2CCNC(=O)C2CC(=O)N(C)CCc2ccccn2)c1 (stereo unspecified) 102%, Cc1noc(C)c1S(=O)(=O)NCCc1ccc(S(N)(=O)=O)cc1 95.7%, COCCN(C(=O)CSCc1ccc(C)cc1)c1c(N)n(CC(C)C)c(=O)[nH]c1=O 93.3%, CNS(=O)(=O)c1cccc(C(=O)NC2CCCc3ccccc32)c1 (stereo unspecified) 101%, COc1cc(C(=O)NCCOC(=O)c2cccc(N(C)C)c2)cc(OC)c1OC 101%, COc1ccc(-c2cn3cccnc3n2)cc1 98.9%, O=C(Cn1ncc2c3ccccc3n(Cc3ccccc3)c2c1=O)NCc1ccccn1 93.6%, COc1ccc(CN2CC(C(=O)NCCN3CCN(c4ccccc4F)CC3)CC2=O)cc1 (stereo unspecified) 99.6%, COc1ccccc1OCCNc1cc(N2CCOCC2)ccc1[N+](=O)[O-] 99.1%, CC1CCN(C(=O)CN(c2ccc(Oc3ccccc3)cc2)S(C)(=O)=O)CC1 100%, COc1ccc(Cn2c(C)c(C)c(C#N)c2NC(=O)Nc2ccc(F)cc2)cc1 97.2%, O=C1C=CC(=O)N1c1ccc(N2CCCCC2)cc1 64.6%, Nn1c(SCC(=O)Nc2nccs2)nncc1=O 95.5%, CCCC(NC(=O)c1ccco1)c1nc2ccccc2[nH]1 (stereo unspecified) 104%, CCCc1nn2c(=O)cc(CSCC(=O)Nc3cccc(C)c3)nc2s1 98%, CCOc1cc(N2CCOCC2)c(OCC)cc1NC(=O)COc1cccc(Cl)c1 101%, O=C(CCC(=O)N1CCN(S(=O)(=O)c2ccccc2)CC1)NC1CCCc2ccccc21 (stereo unspecified) 101%, CCN(CC(=O)NC(=O)NCc1ccccc1)Cc1nc2ccccc2c(=O)[nH]1 102%, O=c1c2c(nc3cc(-c4cccc(Cl)c4)[nH]n13)CCCC2 99.2%, Cc1ccccc1-c1cc(C(=O)NCC2CC2)n(CC2CC(c3cccnc3)=NO2)n1 (stereo unspecified) 104%, CC(=NNC(=O)c1ccc2nc[nH]c2c1)c1ccc(Br)cc1 103%, COc1ccccc1CNC(=O)C1CCN(S(=O)(=O)c2ccc3c(c2)CC(C)N3C(=O)C2CC2)CC1 (stereo unspecified) 102%, Cc1nc(C)c(C(=O)Nc2cccc(C)c2C)o1 98.6%, CN(CC(=O)Nc1ccccc1Cl)C(=O)c1ccccc1SCC(=O)N1CCCC1 94.7%, COc1ccc(CC(NC(C)=O)C(=O)NC2CCN(C(=O)c3ccc(OC)c(OC)c3)CC2)cc1OC (stereo unspecified) 93.8%, CC(=O)Nc1ccc(NC(=O)COC(=O)C2CCC(C(C)(C)C)CC2)cc1 (stereo unspecified) 103%, COc1ccc(C(=O)NC2CC2)cc1OC1CCN(Cc2ccc(SC)cc2)CC1 101%, COc1ccc([N+](=O)[O-])cc1NCC(=O)c1ccc(C)cc1 104%, Cc1cc(NC(=O)COc2ccc([N+](=O)[O-])cc2)no1 105%, Cc1cccc(OCC(=O)NC2CC(C)(C)NC(C)(C)C2)c1 98.6%, O=C(CN1CCCC1)N1CCN(c2ccccc2)CC1 90.5%, COc1ccccc1OCCNCC(O)COc1cccc2[nH]c3ccccc3c12 (stereo unspecified) 103%, CCNS(=O)(=O)c1ccc(NC(=O)c2cncc(Br)c2)cc1 96.5%, CCCNC(=O)C(=O)Nc1cc2c3c(c1)CCC(=O)N3CCC2 100%, Cc1c(C(C)(C)O)[nH]c2ccc(C#N)cc12 91.7%, Cc1cccn2c(=O)c3cc(C#N)c(=NC(=O)c4cccnc4)n(CC4CCCO4)c3nc12 (stereo unspecified) 97.3%, CCC(Oc1ccccc1)C(=O)NCc1cccnc1 (stereo unspecified) 100%, CCOc1ccccc1N1C(=O)CC(Sc2nccc(C)n2)C1=O (stereo unspecified) 101%, OCC(O)CN(c1ccccc1)c1ccccc1 (stereo unspecified) 94.3%, O=C(CS(=O)(=O)c1ccc(C(F)(F)F)cn1)NNC(=O)c1ccccc1 99.4%, CC1(C)OC(=O)N2CCc3ccccc3C21C (stereo unspecified) 99%, Cc1ccc(C2SCC(=O)N2c2ccccc2)cc1 (stereo unspecified) 103%, CC(C)=CCCC1(C)C=Cc2c(ccc3c2[nH]c2cc(O)c(C)cc23)O1 (stereo unspecified) 97.2%, COc1cccc(NC(=O)NCCN2CCCCC2)c1 96%, CCS(=O)(=O)Nc1ccc(C2=NN(C(C)=O)C(c3cccs3)C2)cc1 (stereo unspecified) 102%, CN(NC(=O)C1CC(=O)N(c2ccccc2)C1)C1=NS(=O)(=O)c2ccccc21 (stereo unspecified) 102%, Cc1ccc(OCCCCN2CCCCC2)c(Br)c1 96.8%, CCOC(=O)CNC(=O)/C=C/c1c(Cl)cccc1Cl 94.2%, CC(C)(C)C(=O)Nc1ccc(-c2cn3cccnc3n2)cc1 105%, O=C1CSC(c2cccc(F)c2)N1c1ccc(O)cc1 (stereo unspecified) 95.8%, CCOc1ccccc1NC(=O)C12CC3CC(C1)CC(c1ccc(C)cc1)(C3)C2 101%, O=C(COC(=O)CNC(=O)C1CCCCC1)Nc1cccc(F)c1 100%, O=C1CN(C(=O)COc2c(Cl)cccc2Cl)c2ccccc2N1 91.8%, CCOc1ncccc1C(=O)OCC(=O)N1c2ccccc2CC1C (stereo unspecified) 95.9%, C/C(=N\NS(=O)(=O)c1ccccc1)c1c(O)cc(C)oc1=O 105%

Percent response vs DMSO, active:
Cc1cc(C)cc(N(CC(=O)NC2CCCC2)C(=O)CCC(=O)Nc2cc(C)on2)c1 46.1% [may fluoresce violet], O=C(c1ccco1)N(Cc1nc2ccccc2c(=O)[nH]1)C1CCCC1 16.5% [may fluoresce violet], CCC(c1nnnn1Cc1ccco1)N(Cc1cc2cc(OC)ccc2[nH]c1=O)C1CCCCC1 (stereo unspecified) 39.1% [may fluoresce violet], OCc1nc(CO)n(Cc2ccccc2)n1 34.3% [may fluoresce violet], COCCN(CCOC)S(=O)(=O)c1ccc(C(=O)Nc2nc3c(s2)CCc2ccccc2-3)cc1 25.1% [may fluoresce violet], O=C(O)c1ccc(S(=O)(=O)N2CCOCC2)o1 47.2% [may fluoresce violet], COc1cccc(C2SCC(=O)N2c2cccc(C)c2)c1OC (stereo unspecified) 49.7% [may fluoresce violet], COc1c(C)c2c(c(O)c1C/C=C(\C)CCC(=O)O)C(=O)OC2 39.1% [may fluoresce violet], Cc1nc2c(ncn2-c2ccccc2)c(=O)n1NC(=O)CN1CCCC1 27.7% [may fluoresce violet], COc1cc(CN2CCCC(C(=O)c3ccc(SC)cc3)C2)cc(Cl)c1O (stereo unspecified) 40.5% [may fluoresce violet], Cc1ccc(SCC2=NNC(=O)C2)cc1 38.4% [may fluoresce violet], CCCCNC(=O)CCNC(=O)c1ccc(C(C)(C)C)cc1 47.4% [may fluoresce violet], Cc1c(NC(=O)c2c([N+](=O)[O-])cnn2C)c(=O)n(-c2ccccc2)n1C 41.5% [may fluoresce violet], Cc1cccn2c(=O)c3cc(C#N)c(=O)n(CCCN4CCOCC4)c3nc12 37.1% [may fluoresce violet], CCOc1cc(N2CCOCC2)c(OCC)cc1NC(=O)COc1cccc2cccnc12 38.4% [may fluoresce violet], Cc1ccc(OCC(=O)Nc2ccc(N3CCN(C(=O)c4ccco4)CC3)cc2)c(C)c1 41.5% [may fluoresce violet], O=C(COc1ccc(-n2cnnn2)cc1)Nc1ccccc1Cl 33.1% [may fluoresce violet], Cc1ccc(C(=O)Nc2c(C#N)c(C)c(C)n2Cc2ccccc2)cc1 43.3% [may fluoresce violet], CCc1ccc(-c2cc(C)no2)cc1S(=O)(=O)NCCc1ccc(S(N)(=O)=O)cc1 33.8% [may fluoresce violet], O=C(Nc1ccccc1)c1nnsc1S(=O)(=O)c1ccc(Cl)cc1 46.8%
